These results are taken from ChEMBL document CHEMBL5308504, “Tm Shift (DSF) assay results for EUbOPEN Chemogenomics Library” (2023).

Holding throughout (settings): Compound concentration 20.0 uM, Protein concentration 2.0 uM, Result type QC Liability
In assay [1] the target is Tyrosine-protein kinase ABL1 (Homo sapiens) (UniProt P00519).
The target of assay [2] is Cyclin-dependent kinase 2 (Homo sapiens) (UniProt P24941).
Assay [3] deals with Casein kinase I isoform delta (Homo sapiens) (UniProt P48730).
For assay [4], the target named is Glycogen synthase kinase-3 beta (Homo sapiens) (UniProt P49841).
Assay [5] has as its target Mitogen-activated protein kinase 1 (Homo sapiens) (UniProt P28482).
Assay [6] concerns the target T1, Aurora kinase A (Homo sapiens) (UniProt O14965).
T1 sequence (whole entry): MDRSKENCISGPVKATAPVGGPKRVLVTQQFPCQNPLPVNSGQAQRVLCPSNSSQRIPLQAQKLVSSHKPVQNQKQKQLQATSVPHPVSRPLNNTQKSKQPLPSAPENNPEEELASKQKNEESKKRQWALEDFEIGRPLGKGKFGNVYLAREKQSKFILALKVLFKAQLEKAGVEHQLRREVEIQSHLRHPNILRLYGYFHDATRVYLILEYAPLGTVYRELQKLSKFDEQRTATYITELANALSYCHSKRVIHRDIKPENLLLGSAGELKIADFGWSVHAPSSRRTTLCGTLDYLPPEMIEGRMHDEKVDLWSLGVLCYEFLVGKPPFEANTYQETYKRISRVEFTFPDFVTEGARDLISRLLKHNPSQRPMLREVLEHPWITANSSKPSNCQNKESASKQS

Structures are written as SMILES.

Chain of Glycogen synthase kinase-3 beta (Homo sapiens) (P49841 whole entry, looked up): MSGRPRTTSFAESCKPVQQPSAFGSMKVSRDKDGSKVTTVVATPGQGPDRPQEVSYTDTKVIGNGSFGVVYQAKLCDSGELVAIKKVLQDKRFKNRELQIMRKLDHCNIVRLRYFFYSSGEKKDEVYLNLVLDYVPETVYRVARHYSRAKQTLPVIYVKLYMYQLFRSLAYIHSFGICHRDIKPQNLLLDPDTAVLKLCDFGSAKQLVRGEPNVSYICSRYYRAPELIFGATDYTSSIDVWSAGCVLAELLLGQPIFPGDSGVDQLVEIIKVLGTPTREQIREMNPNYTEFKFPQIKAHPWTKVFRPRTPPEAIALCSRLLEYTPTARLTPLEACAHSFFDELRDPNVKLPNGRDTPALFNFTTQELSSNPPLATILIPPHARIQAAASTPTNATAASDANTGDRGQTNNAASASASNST
Chain of Casein kinase I isoform delta (Homo sapiens) (P48730 whole entry, looked up, canonical isoform): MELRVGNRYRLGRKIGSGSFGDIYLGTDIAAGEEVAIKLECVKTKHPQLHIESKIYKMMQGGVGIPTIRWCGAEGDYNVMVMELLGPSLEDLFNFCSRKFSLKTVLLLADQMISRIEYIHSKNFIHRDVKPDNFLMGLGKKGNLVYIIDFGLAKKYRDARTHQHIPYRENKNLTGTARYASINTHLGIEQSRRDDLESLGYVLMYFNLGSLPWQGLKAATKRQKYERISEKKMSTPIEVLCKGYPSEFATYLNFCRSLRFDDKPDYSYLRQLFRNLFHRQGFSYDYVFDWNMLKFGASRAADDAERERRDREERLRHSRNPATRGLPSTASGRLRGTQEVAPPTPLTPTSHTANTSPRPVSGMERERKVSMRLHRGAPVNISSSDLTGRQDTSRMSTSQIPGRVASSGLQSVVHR
Chain of Mitogen-activated protein kinase 1 (Homo sapiens) (P28482 whole entry): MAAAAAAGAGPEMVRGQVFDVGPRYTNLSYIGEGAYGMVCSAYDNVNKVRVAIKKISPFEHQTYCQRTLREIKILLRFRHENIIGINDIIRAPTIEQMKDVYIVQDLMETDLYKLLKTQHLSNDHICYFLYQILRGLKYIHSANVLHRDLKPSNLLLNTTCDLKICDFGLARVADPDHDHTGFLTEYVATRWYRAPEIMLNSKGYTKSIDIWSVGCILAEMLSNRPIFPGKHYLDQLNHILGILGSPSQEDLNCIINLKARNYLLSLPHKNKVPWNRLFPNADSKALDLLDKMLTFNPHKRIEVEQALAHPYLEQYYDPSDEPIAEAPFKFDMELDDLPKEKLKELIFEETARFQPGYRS
Chain of Tyrosine-protein kinase ABL1 (Homo sapiens) (P00519 whole entry): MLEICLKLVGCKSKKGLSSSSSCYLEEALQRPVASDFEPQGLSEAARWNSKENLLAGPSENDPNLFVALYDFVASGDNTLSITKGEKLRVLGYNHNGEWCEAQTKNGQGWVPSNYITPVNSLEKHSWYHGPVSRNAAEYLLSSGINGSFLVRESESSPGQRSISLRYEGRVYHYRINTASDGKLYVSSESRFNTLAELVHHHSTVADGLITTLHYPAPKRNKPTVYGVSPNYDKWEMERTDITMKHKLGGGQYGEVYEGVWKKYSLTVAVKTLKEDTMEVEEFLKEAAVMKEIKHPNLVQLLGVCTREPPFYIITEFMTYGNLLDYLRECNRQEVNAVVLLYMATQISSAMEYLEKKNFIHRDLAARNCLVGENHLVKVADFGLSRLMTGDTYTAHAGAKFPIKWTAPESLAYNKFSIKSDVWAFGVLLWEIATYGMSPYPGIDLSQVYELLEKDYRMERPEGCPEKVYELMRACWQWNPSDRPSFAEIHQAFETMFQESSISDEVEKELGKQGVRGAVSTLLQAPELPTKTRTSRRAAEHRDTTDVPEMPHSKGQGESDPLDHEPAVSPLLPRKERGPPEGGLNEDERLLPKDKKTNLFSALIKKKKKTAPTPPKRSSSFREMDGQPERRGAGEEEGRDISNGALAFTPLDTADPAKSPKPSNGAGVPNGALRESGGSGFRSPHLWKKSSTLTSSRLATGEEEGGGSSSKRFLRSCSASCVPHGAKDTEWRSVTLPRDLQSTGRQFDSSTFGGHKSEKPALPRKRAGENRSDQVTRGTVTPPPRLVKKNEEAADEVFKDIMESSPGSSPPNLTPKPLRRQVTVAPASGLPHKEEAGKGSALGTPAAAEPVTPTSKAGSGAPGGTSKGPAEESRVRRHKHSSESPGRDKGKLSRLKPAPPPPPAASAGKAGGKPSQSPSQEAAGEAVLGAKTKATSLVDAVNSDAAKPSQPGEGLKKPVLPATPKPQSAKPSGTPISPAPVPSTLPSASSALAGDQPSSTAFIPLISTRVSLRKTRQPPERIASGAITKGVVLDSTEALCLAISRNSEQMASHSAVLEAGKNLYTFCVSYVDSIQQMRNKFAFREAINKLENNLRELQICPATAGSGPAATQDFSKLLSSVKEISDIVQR

The ΔTm is the shift of the melting midpoint relative to a reference. `CCN(C)S(=O)(=O)Nc1cccc(-c2ccc3c(NC(=O)C4CC4)n[nH]c3c2)c1`: the shift in melting temperature (ΔTm) was found to be 4.16 °C in assay [1]; 3.52 °C in assay [2]; 0.06 °C in assay [3]; 3.82 °C in assay [4]; 0.42 °C in assay [5]; 4.06 °C in assay [6].

`CSc1ccc(C(=O)/C=C/c2cc(C)c(OC(C)(C)C(=O)O)c(C)c2)cc1`: the ΔTm stood at 1.1 °C in assay [1]; 0.59 °C in assay [2]; 0.61 °C in assay [3]; 0.69 °C in assay [4]; 0.07 °C in assay [5]; 4.96 °C in assay [6].

On to `CCCCCNC(=O)N1CCC(CN(Cc2ccc(Cl)cc2)Cc2ccc([N+](=O)[O-])s2)C1` (stereo not given), for which the shift in melting temperature (ΔTm) is 0.03 °C in assay [1]; 0.81 °C in assay [2]; 0.7 °C in assay [3]; -1.49 °C in assay [4]; 0.03 °C in assay [5]; -0.9 °C in assay [6].

Turning to `CN[C@@H](C)C(=O)N[C@H](C(=O)N1CCC[C@H]1C(=O)N[C@H]1c2ccccc2C[C@H]1OCC#CC#CCO[C@@H]1Cc2ccccc2[C@@H]1NC(=O)[C@@H]1CCCN1C(=O)[C@@H](NC(=O)[C@H](C)NC)C1CCCCC1)C1CCCCC1`, the ΔTm in assay [1] was 0.18 °C; in assay [2] it was -0.48 °C; in assay [3], 0.49 °C; in assay [4] it was -1.17 °C; in assay [5] it was 0.11 °C; in assay [6], -1.88 °C.

On to `CN(C1CCc2c(c3ccccc3n2CC(=O)O)C1)S(=O)(=O)c1ccc(F)cc1` (stereo not given), for which the shift in melting temperature (ΔTm) in assay [1] is 0.59 °C; in assay [2], 0.46 °C; in assay [3], -0.23 °C; in assay [4], 0 °C; in assay [5] it was -0.11 °C; in assay [6] it was 0.35 °C.

Regarding `Cc1nc2cccnc2n2c(-c3cc(C(C)(C)O)ncc3Cl)nnc12`, the ΔTm in assay [1] is -0.85 °C; in assay [2], 0.85 °C; in assay [3] it was 0.33 °C; in assay [4], -0.45 °C; in assay [5] it was 0.31 °C; in assay [6], -0.06 °C.

Consider `Cc1nccn1-c1ccc(Sc2cccc(C3(C(N)=O)CCOCC3)c2)cc1`, for which the ΔTm in assay [1] was -0.23 °C; in assay [2] it was 0.53 °C; in assay [3], -0.21 °C; in assay [4], 0.36 °C; in assay [5], 0.38 °C; in assay [6], -0.31 °C.

For `N=C(N)Nc1cc(C2CCNCC2)cc(C(F)(F)F)c1`, the ΔTm in assay [1] is 0.05 °C; in assay [2] it was 0.64 °C; in assay [3], 0.15 °C; in assay [4], -0.15 °C; in assay [5], 0.15 °C; in assay [6], -0.12 °C.

For `O=C(CNC(=O)c1ccc(-c2ccccc2)cc1)NC1CCCc2ccccc21` (stereo not given), the ΔTm is 0.75 °C in assay [1]; -0.06 °C in assay [2]; -1.78 °C in assay [3]; -2.76 °C in assay [4]; 0.17 °C in assay [5]; -1.46 °C in assay [6].

Take `COc1ccc(CC[C@@H](OC(=O)[C@@H]2CCCCN2C(=O)[C@H](c2cc(OC)c(OC)c(OC)c2)C2CCCCC2)c2cccc(OCCN3CCOCC3)c2)cc1OC`: the shift in melting temperature (ΔTm) in assay [1] was -1.71 °C; in assay [2], -1.5 °C; in assay [3], -2.54 °C; in assay [4], -2.19 °C; in assay [5] it was -0.05 °C; in assay [6], -0.45 °C.

Consider `CNC(=O)COc1cc2cc(Nc3nc(N4C[C@H](C)C[C@H](C)C4)ncc3Cl)ccc2n(C)c1=O`, for which the shift in melting temperature (ΔTm) is -0.28 °C in assay [1]; 0.46 °C in assay [2]; 0.11 °C in assay [3]; -0.11 °C in assay [4]; 0.15 °C in assay [5]; 0.07 °C in assay [6].

Take `CNS(=O)(=O)c1ccc(N(C)C)c(Nc2ncnc3cc(OC)c(OC)cc23)c1`: the ΔTm in assay [1] was 3.42 °C; in assay [2] it was -0.02 °C; in assay [3] it was 0.23 °C; in assay [4], -0.61 °C; in assay [5], 0.24 °C; in assay [6] it was -1.08 °C.

For the compound `CCS(=O)(=O)c1ccc(OC)c(Nc2ncc(-c3cccc(F)c3)o2)c1`, the ΔTm in assay [1] was 2.1 °C; in assay [2], 0.14 °C; in assay [3] it was -0.13 °C; in assay [4] it was -1.15 °C; in assay [5] it was 0.11 °C; in assay [6], 0.2 °C.

As for `CNC(=O)c1ccc2c(c1)NC(=O)/C2=C(\Nc1ccc(CN2CCCCC2)cc1)c1ccccc1`, the thermal shift (ΔTm) is 7.98 °C in assay [1]; 0.46 °C in assay [2]; 0.03 °C in assay [3]; 1.71 °C in assay [4]; 0.02 °C in assay [5]; 3.8 °C in assay [6].

Regarding `CC#CC(=O)N1CCN(c2nc(-c3ccc(Oc4ccccc4)cc3)c(C(N)=O)s2)CC1`, the shift in melting temperature (ΔTm) in assay [1] was -0.27 °C; in assay [2], -1.44 °C; in assay [3] it was -8 °C; in assay [4], -2.57 °C; in assay [5], -9.83 °C; in assay [6], -1.3 °C.

Take `N#Cc1ccc(COc2ccc(Br)cc2CNCCO)cn1`: the ΔTm is 0.3 °C in assay [1]; 0.22 °C in assay [2]; 0.13 °C in assay [3]; -0.56 °C in assay [4]; 0.45 °C in assay [5]; -1 °C in assay [6].

Turning to `CC1(C)Cc2nc(C3CCCC3)c([C@@H](F)c3ccc(C(F)(F)F)cc3)c(C3CCCCC3)c2[C@@H](O)C1`, the shift in melting temperature (ΔTm) in assay [1] was 0 °C; in assay [2], 1.04 °C; in assay [3], 0.11 °C; in assay [4], 0 °C; in assay [5], 0.06 °C; in assay [6], -0.24 °C.

Turning to `COc1ccc(-c2csc(NC(=O)[C@H]3CCCCN3S(=O)(=O)c3ccc(C)cc3)n2)cc1`, the ΔTm in assay [1] is 0.82 °C; in assay [2], 0.77 °C; in assay [3] it was 2.05 °C; in assay [4], 9.29 °C; in assay [5], -0.89 °C; in assay [6], 0.39 °C.

For `Cc1ccccc1Oc1cc(-n2c(=O)cc(C(F)(F)F)[nH]c2=O)c2ccccc2c1Cl`, the shift in melting temperature (ΔTm) is -0.09 °C in assay [1]; 0.61 °C in assay [2]; 0.85 °C in assay [3]; -1.52 °C in assay [4]; -0.82 °C in assay [5]; -1.95 °C in assay [6].

As for `COc1ccc(CSc2nnc(-c3ccc4ncsc4c3)o2)cc1C(F)(F)F`, the ΔTm in assay [1] is -6.63 °C; in assay [2], 0.54 °C; in assay [3], -10.2 °C; in assay [4] it was -9.01 °C; in assay [5], -8.68 °C; in assay [6], 1.22 °C.

`CC1=C(C(=O)OCCO)[C@@H](c2ccc(C#N)cc2)NC(=O)N1c1cccc(C(F)(F)F)c1`: the shift in melting temperature (ΔTm) in assay [1] was -0.45 °C; in assay [2], -0.38 °C; in assay [3] it was 0.44 °C; in assay [4], -0.19 °C; in assay [5] it was 0.15 °C; in assay [6], -0.11 °C.

As for `COc1cc(-c2cncc(-c3cnn(C4CCNCC4)c3)c2)cc(OC)c1OC`, the ΔTm in assay [1] was 4.87 °C; in assay [2], 0.28 °C; in assay [3] it was 0.76 °C; in assay [4], -0.71 °C; in assay [5] it was 0.5 °C; in assay [6] it was -0.25 °C.

For `O=C(Nc1ccccc1C(=O)O)c1cc(S(=O)(=O)c2ccccc2)ccc1Cl`, the thermal shift (ΔTm) in assay [1] came out at 0.07 °C; in assay [2] it was 1.6 °C; in assay [3], 0.6 °C; in assay [4], 0.85 °C; in assay [5], 0.86 °C; in assay [6], 1.09 °C.

Take `O=C(CCCCCCc1ccccc1)c1ncc(-c2ccccn2)o1`: the ΔTm is 0.19 °C in assay [1]; 0.75 °C in assay [2]; 0.19 °C in assay [3]; -0.85 °C in assay [4]; -0.04 °C in assay [5]; -0.34 °C in assay [6].

For the compound `CN1CCN(C(=O)c2ccc3cc2OCCOCCNc2ccn4ncc-3c4n2)CC1`, the shift in melting temperature (ΔTm) in assay [1] is 1.92 °C; in assay [2], 0.81 °C; in assay [3], 0.3 °C; in assay [4] it was 0 °C; in assay [5] it was 0.5 °C; in assay [6], 3.85 °C.
